The list is not random: actives were taken first. Their share in the collection is about 21%.
Pf growth 48h: inhibits P. falciparum growth in the first generation, 48 h | 310,000 tested, 5.9% active | AID 504832 | P. falciparum luciferase growth in erythrocytes, 48 h | Potency, µM (highest dose often 28.7 µM), inactives show at the top dose activity change, negative = inhibition, usual class: inhibitors; note: potency is the fitted concentration of half-maximal effect; % is set by controls: 0 for no effect and ±100 for the full control effect
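Growth was read as firefly luciferase luminescence after a 48 h, 37 C, 5% CO2 exposure of compounds to reporter-bearing P. falciparum cultures (0.1% parasitemia, 2% hematocrit final) in Albumax-supplemented RPMI 1640.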
Shiga inhibitor: inhibitors of Shiga toxin in Vero cells; Vero cells, Shiga toxin protein synthesis inhibition reporter; inhibition, % at 38.7 µM; 290,000 tested, 9.2% active; AID 2315; in the data active = inhibition mostly above about 28%, no sharp cut-off; inactive = mostly below about 43%; note: 0% is about no effect
NS1 function inh: blocks influenza NS1 protein function; Potency, µM (top dose mostly 46.1 µM), for inactives: at the highest dose activity, positive = more growth; 270,000 tested, 0.4% active; AID 2326; calls by dose curve; note: potency is the fitted concentration of half-maximal effect; actives are rising curves; nearly all actives have a fitted effect of over 50% in size
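In this qHTS, NS1 from influenza A is expressed in budding yeast, where it slows growth. Cells are switched from glucose to 2% galactose medium (pH 6.0, -URA), treated with compound, and growth recovery is read at OD600.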
Pf growth 96h: P. falciparum growth inhibition at 96 hour, primary screen for plastid delayed-death inhibitors. P. falciparum luciferase reporter growth, 96 h. Potency, µM (titrated, usually from 28.7 µM), for the others: top-dose activity change, negative = inhibition, usual class: inhibitors. 320,000 tested, 6.9% active; note: potency is the fitted concentration of half-maximal effect; % is set by controls: 0 for no effect and ±100 for the full control effect
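Infected RBCs, 2% Hct / 0.05% parasitemia final; luciferase-reporter P. falciparum; cpd 96 h, 37 C, 5% CO2; luciferase detection reagent; luminescence.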
SARS PLpro yeast: inhibitors of SARS-CoV papain-like protease in yeast; AID 485353; S. cerevisiae expressing SARS-CoV PLpro, growth rescue; Potency, µM (doses to about 32.9 µM), inactives show at the highest dose activity, positive = growth rescue, actives largely listed as activators; 330,000 tested, 0.19% active; calls by dose curve; note: potency is the fitted concentration of half-maximal effect; 0% is about no effect; nearly all actives have a fitted effect of over 55% in size
Cycloheximide cs: counter-screen hit for Shiga toxin inhibitors, cycloheximide | cell reporter, cycloheximide protein synthesis inhibition counterscreen | max response, % | 300,000 tested, 12% active | AID 2314; in the data active = max response mostly above about 13%, no sharp cut-off; inactive = mostly below about 14%; note: read at 38.3 µM for the half of the compounds with a filed dose; 0% is about no effect
An asterisk follows results filed as active; ? = inconclusive; nt = not tested or not shown; + = active, no number. Unless noted, calls come from the whole dose curve; as a rule, active = well fitted inhibition curve with a large enough effect; inconclusive = small, poorly fitted or top-dose-only effect, or another doubt; inactive = no such curve, though single readings can be large or run the other way.

SMILES | Pf growth 48h | Shiga inhibitor | NS1 function inh | Pf growth 96h | SARS PLpro yeast | Cycloheximide cs
CCOc1ccc(NC(=O)CN(C)C(=O)CC(NC(=O)c2ccccc2)c2ccccc2)cc1OCC (stereo not given) | ? | nt | nt | ? | -5% | nt
CCCCNc1nnc(SCC(=O)c2c(N)n(CCC)c(=O)[nH]c2=O)s1 | 12µM* | nt | nt | 9.3µM* | -1% | nt
Cc1cc(SCC(=O)OCC(=O)N(CCC#N)c2ccccc2)nc2ccccc12 | 5% | nt | nt | -2% | nt | nt
COc1ccccc1NC(=S)NC(=O)c1c(-c2ccccc2Cl)noc1C | ? | -3 | ? | 22% | -2% | 7
Oc1c(N=Nc2ccccc2)sc2ccccc12 | 223% | 61* | -50% | -92% | -2% | 40*
O=Cc1cccn1-c1cccc([N+](=O)[O-])c1 | 78% | -2 | 5% | 2.6µM* | 0% | 1
OCc1nc2c(ccc3ccccc32)[nH]1 | 19% | 10 | 12% | -15% | 2% | 12*
O=C(Nc1ccccc1F)Nc1ccccc1F | 106% | 73* | -6% | -16% | -1% | 35*
C=CCn1c(C(CC)CC)nc2ccccc21 | -7% | 17 | 1% | 22% | -1% | -1
C/C=C/c1ccc(OCC(=O)Nc2ccc(OC)c(OC)c2)c(OC)c1 | ? | 8 | nt | -8% | -5% | -2
COc1ccc2c(c1)CCc1sc(NC(=O)c3ccc(C)cc3)nc1-2 | ? | 80 | 9% | 6.6µM* | 0% | 19
COc1ccc(-c2oc3ncn(CCN4CCOCC4)c(=N)c3c2-c2ccc(OC)cc2)cc1 | 7.4µM* | -11 | -10% | 22% | -7% | -2
O=C(/C=N/NC(=O)c1ccc(Cl)cc1Cl)c1ccccc1 | 20% | 72* | -38% | 28% | -1% | 30*
COCCN(C(=O)Nc1ccccc1OC)c1nc2ccccc2s1 | -8% | 30* | -37% | 15% | 4% | 26*
COc1cc(/C=N/NC(=O)c2ccncc2)ccc1OCCN1CCCCC1 | 16% | + | 0% | 27% | -11% | 35*
CC(=O)NC(Cc1c[nH]c2ccccc12)C(=O)NCCc1ccccn1 (stereo not given) | 21% | 2 | 10% | 24% | 3% | -4
N#Cc1c(C#N)c(O)c2ccccc2c1O | -15% | -6 | -7% | ? | -1% | 10
O=C(CSc1ccccn1)Nc1ccc2c(c1)OCCO2 | 163% | 89* | -9% | 208% | -4% | 54*
c1ccc(C2Nc3ccccc3-c3nc4ccccc4n32)nc1 (stereo not given) | 41% | -11 | -5% | 5% | 12% | -4
CCOc1cccc(C2C(C(=O)c3ccco3)=C(O)C(=O)N2c2nnc(C)s2)c1 (stereo not given) | -3% | nt | nt | ? | 1% | nt
CCn1c(CC(=O)Nc2ccccc2F)nnc1SCC(=O)NC1CCCC1 | 24% | -3 | 3% | 18% | -1% | -3
O=C(NCCCN1CCOCC1)c1ccccc1N1C(=O)[C@@H]2Cc3c([nH]c4ccccc34)C(c3ccc(F)cc3)N2C1=O (stereo not given in full) | 13µM* | -2 | -28% | ? | 2% | -2
COc1ccc(O)c(C2=Nc3ccccc3N=C(c3ccco3)C2)c1 | -29% | 32 | -28% | -21% | -5% | 8.7*
Cc1ccc2nc(N(CCCN(C)C)C(=O)c3ccco3)sc2c1 | 37% | 53 | nt | -9% | 0% | 17

Screening results: PubChem BioAssay, National Center for Advancing Translational Sciences (NCATS)
